# PAFAH1B2 inh = PAFAH1B2 enzyme inhibitors, primary screen, biochemical, fluorescence polarization, human | Platelet-activating factor acetylhydrolase IB subunit alpha2 (Homo sapiens), P68402 | recombinant PAFAH1B2, FP-rhodamine activity probe | inhibition, % at 3.39 µM | 340,000 tested, 1.2% active | AID 492953, 2010;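 active = inhibition above the mean of all tested compounds plus 3 SD, cut at about 24% in these data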;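 note: 0% = enzyme with DMSO and 100% = wells lacking PAFAH1B2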
# DAGLB inh = DAGLB lipase inhibitors, primary screen, biochemical, fluorescence, HTS; Diacylglycerol lipase-beta (Homo sapiens), Q8NCG7; HEK293T DAGLB membrane lysate, EnzChek fluorogenic substrate; inhibition, % at 5.17 µM; 340,000 tested, 0.059% active; in the data active = inhibition above about 34%;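 note: 0% = enzyme with vehicle and 100% = wells lacking enzyme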
# Target sequence (Q8NCG7 whole entry, looked up): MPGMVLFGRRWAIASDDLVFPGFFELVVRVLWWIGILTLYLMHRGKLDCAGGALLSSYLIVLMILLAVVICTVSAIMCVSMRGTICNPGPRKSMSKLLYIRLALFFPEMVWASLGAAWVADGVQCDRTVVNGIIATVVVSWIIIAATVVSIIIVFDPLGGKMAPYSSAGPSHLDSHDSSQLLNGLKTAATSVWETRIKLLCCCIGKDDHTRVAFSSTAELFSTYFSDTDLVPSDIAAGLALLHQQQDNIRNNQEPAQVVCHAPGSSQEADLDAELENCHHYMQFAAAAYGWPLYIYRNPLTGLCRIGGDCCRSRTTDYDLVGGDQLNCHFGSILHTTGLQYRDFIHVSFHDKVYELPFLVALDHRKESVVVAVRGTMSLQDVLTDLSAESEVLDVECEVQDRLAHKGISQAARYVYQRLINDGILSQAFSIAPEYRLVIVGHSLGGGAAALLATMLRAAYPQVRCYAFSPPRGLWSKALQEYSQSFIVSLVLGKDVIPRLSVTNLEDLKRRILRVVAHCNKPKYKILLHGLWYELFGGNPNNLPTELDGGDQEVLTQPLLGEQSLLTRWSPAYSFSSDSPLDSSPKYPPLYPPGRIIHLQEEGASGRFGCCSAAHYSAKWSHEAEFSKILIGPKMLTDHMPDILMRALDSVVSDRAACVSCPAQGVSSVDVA
# ATG4B inh = ATG4B protease inhibitors, primary screen, biochemical, fluorescence, uHTS; Cysteine protease ATG4B (Homo sapiens), Q9Y4P1; ATG4B cleavage of LC3-PLA2, NBD-HPC fluorescence, 1 h; inhibition, % at 8.33 µM; 340,000 tested, 0.51% active; in the data active = inhibition above about 40%
# PAFAH2 inh = PAFAH2 enzyme inhibitors, primary screen, biochemical, fluorescence polarization, human. inhibition, % at 3.39 µM. Platelet-activating factor acetylhydrolase 2, cytoplasmic (Homo sapiens), Q99487. recombinant PAFAH2, FP-rhodamine activity probe. 340,000 tested, 0.99% active. AID 492956, 2010;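 active = inhibition above the mean over all tested compounds plus 3 SD, cut at about 30% in these data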;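 note: inhibitors block probe labeling of enzyme so polarization drops; 0% = enzyme with DMSO and 100% = wells lacking PAFAH2 protein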
# pPAFAH inh = pPAFAH enzyme inhibitors, primary screen, biochemical, fluorescence polarization, human | Platelet-activating factor acetylhydrolase (Homo sapiens), Q13093 | recombinant pPAFAH, FP-rhodamine probe fluorescence polarization | inhibition, % at 3.39 µM | 330,000 tested, 1.5% active;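 active = inhibition above the mean inhibition across the screen plus 3 SD, cut at about 25% in these data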;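 note: inhibitors block binding of the rhodamine activity-based probe so polarization drops; 0% = enzyme with DMSO and 100% = wells lacking pPAFAH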
# PAFAH1B3 FP inh = PAFAH1B3 enzyme inhibitors, primary screen, biochemical, fluorescence polarization, human. inhibition, % at 3.39 µM. AID 492972, 2010. Platelet-activating factor acetylhydrolase IB subunit alpha1 (Homo sapiens), Q15102. recombinant PAFAH1B3, FP-rhodamine probe. 340,000 tested, 0.28% active;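 active = inhibition above the screen-wide average of all tested compounds plus 3 SD, cut at about 25% in these data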;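 note: 0% = enzyme with DMSO only and 100% = wells lacking PAFAH1B3 protein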
# pPAFAH confirm = pPAFAH (PLA2G7) enzyme inhibitors, confirmation, biochemical, fluorescence polarization, human; 2,300 tested, 72% active; recombinant pPAFAH, FP-Rh probe fluorescence polarization; shares compounds with pPAFAH inh; inhibition, % at 3.39 µM;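 active = mean inhibition of the triplicate above the hit cutoff set for the earlier primary screen, cut at about 25% in these data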;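 note: 0% = enzyme with DMSO and 100% = wells lacking pPAFAH enzyme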
# An asterisk follows results filed as active; i = inactive; . = no result shown. Only some compounds are listed: those with a hit (about 3% of all), similar ones and a draw of the others.
SMILES,PAFAH1B2 inh,DAGLB inh,ATG4B inh,PAFAH2 inh,pPAFAH inh,PAFAH1B3 FP inh,pPAFAH confirm
N#CC1(NC(=O)COC(=O)c2ncc(Cl)c(Cl)c2Cl)CCCCC1,-5,-4,1,1,16,6,.
CC(=O)OCCNc1cc(SCc2ccco2)c2nonc2c1[N+](=O)[O-],-3,2,-4,11,58*,8,6
Nc1cc(C(=O)O)c(N)c2c1C(=O)c1ccccc1C2=O,56*,24,-8,66*,74*,73*,54*
Cc1c(Br)c([N+](=O)[O-])nn1CC(=O)NC1CCCCCC1,-1,-3,24,12,-2,0,.
COc1ccc(-c2noc(CCC(=O)NCC3CCCO3)n2)cc1OC (stereo not drawn),-3,0,-3,-6,1,8,.
CC(C)=CCC/C(C)=C/CNC(=O)C[C@H]1C[C@H](C(=O)N2CCCCC2)[C@@]2(C)c3[nH]c4cc(-c5ccco5)ccc4c3CCN2C1=O,1,-2,.,8,41*,5,23
Cc1ccc(S(=O)(=O)N2[C@@H](c3ccc(C(C)(C)C)cc3)C(C(=O)O)=CC[C@H]2c2ccc3c(c2)OCO3)cc1,92*,18,19,10,58*,4,17
COc1cc2c(cc1OC)CN(C1CCCN(Cc3cc(Cl)ccc3O)C1)CC2 (stereo not drawn),2,-2,-4,5,-4,1,.
Cc1[nH]c(C)c(S(=O)(=O)NCc2ccc(F)cc2)c1C(=O)N1CCCC1,-2,0,2,5,-3,-1,.
Cc1cccc(-n2c(SCc3cc(=O)n4ccsc4n3)nc3ccccc3c2=O)c1,3,0,4,3,1,5,.
COc1cc2c(ccc3cc(OC)c(OC)c(O)c32)cc1O,13,-1,-17,15,39*,23,22
O=C(CSc1c(F)c(F)cc(F)c1F)Nc1ccc(C2SCCS2)cc1,-3,-16,1,7,90*,8,4
CCCSC1=N/C(=C\C=C\c2ccco2)C(=O)S1,9,8,4,45*,45*,11,13
O=C(COC(=O)c1ccc2c(c1Cl)C(=O)c1ccccc1C2=O)NC1CC1,0,2,3,34*,54*,8,44*
COc1ccc(NS(=O)(=O)c2cccc(C(=O)NN=Cc3cc(Br)c(O)c(Br)c3)c2)cc1,10,22,1,28,61*,8,69*
COc1c(C(=O)Nc2ccc(Cc3ccncc3)cc2)ccc2ccccc12,-1,-3,-9,6,-5,7,.
O=C(Oc1nsnc1N1CCOCC1)N1CCCCC1,-2,2,12,8,57*,7,50*
N#Cc1cc2c(=O)n3ccccc3nc2n(Cc2ccco2)c1=NC(=O)c1ccco1,5,-7,2,-6,37*,10,9
CN1CCN(CC(=O)N2CCn3c4c(c5cc(C6CCCCC6)ccc53)CCCC42)CC1 (stereo not drawn),5,6,-3,-2,36*,9,54*
COc1ccc(OC)c(-c2c3cc(O)c(=O)cc-3oc3cc(O)c(O)cc23)c1,74*,-56,-138,73*,93*,58*,85*
O=C1[C@H]2[C@@H](c3ccc(C(F)(F)F)cc3)N[C@]3(CCCN(Cc4ccco4)C3=O)[C@H]2C(=O)N1Cc1ccccc1,.,0,.,.,.,.,.
COc1cccc(NC(=O)C2C3CC4OC(=O)C2C4C3)c1 (stereo not drawn),1,0,-3,5,3,-6,.
O=c1oc2c(O)c(O)cc3c(=O)oc4c(O)c(O)cc1c4c23,88*,-1,16,85*,93*,68*,92*
Cc1ccc(-c2ccccc2NC(=O)CS(=O)CC(=O)Nc2ccc(C)c(Cl)c2)o1 (stereo not drawn),22,-2,-14,3,85*,4,8
Cc1ccc(-n2ncc3c2CC(C)(C)CC3NC(=O)c2ccncc2)cc1 (stereo not drawn),-1,0,-6,-4,2,4,.
SMILES,PAFAH1B2 inh,DAGLB inh,ATG4B inh,PAFAH2 inh,pPAFAH inh,PAFAH1B3 FP inh,pPAFAH confirm
CSc1nsc(/C=C/Nc2ccc(O)cc2C)c1C#N,12,9,8,22,48*,14,9
CN(C)c1ncc(C2=C(Cl)C(=O)C(N3CCCC3)=C(Cl)C2=O)s1,9,6,12,29,49*,27*,10
COCCCNC(=S)Nc1ccc(S(=O)(=O)Nc2cc(OC)nc(OC)n2)cc1,-2,1,9,-2,1,3,.
CSc1ccc(COC(=O)c2cc([N+](=O)[O-])ccc2N2CCOCC2)cc1,8,-3,-11,1,40*,0,42*
COc1cc(N2C(=O)NC3CC2(C)Oc2ccccc23)cc(OC)c1OC (stereo not drawn),4,2,-7,-5,35*,9,2
Cc1ccccc1-n1ncc2c1CC(C)(C)CC2NC(=O)C1=CC(=O)CC(C)(C)O1 (stereo not drawn),8,1,-3,-6,3,6,.
CCCC(=Nc1ccc(N)cc1)C1=C(O)C(C(=O)OC)C(C)(C)CC1=O (stereo not drawn),4,8,-6,16,40*,13,5
COc1ccc(NC(=O)N(C)C[C@H]2Oc3ccc(NC(=O)Cc4ccccc4)cc3C(=O)N([C@H](C)CO)C[C@@H]2C)cc1,7,-1,-7,9,4,7,.
C#CCNCCS(=O)(=O)N(Cc1ccc(Br)cc1)[C@@H](C)C(=O)O,1,-2,.,1,5,8,.
CC(SCc1nc2sc3c(c2c(=O)[nH]1)CCCC3)C(=O)Nc1ccccn1 (stereo not drawn),3,1,-1,9,4,7,.
CN(CC(=O)Nc1ccc(F)c(F)c1F)C(=O)c1cc(S(=O)(=O)N(C)C)ccc1N1CCCC1,1,-2,1,2,.,-2,.
CN(C)c1ccnc(SCc2ccccc2Cl)c1C#N,6,-4,40,0,35*,7,23
O=[N+]([O-])c1c(NCCCO)cc(SCc2ccco2)c2nonc12,6,-1,0,1,59*,9,-2
CC1(C(=O)OCC(=O)Nc2cc(S(=O)(=O)N3CCOCC3)ccc2Cl)CC1(Cl)Cl (stereo not drawn),4,0,-6,8,.,6,.
Cc1cc(C)nc(SCC(=O)c2cc3ccccc3oc2=O)n1,2,-3,1,-1,3,4,.
Cc1ccc(NC(=O)c2cc(S(=O)(=O)N3CCCCC3)ccc2N2CCOCC2)cc1S(=O)(=O)N(C)C,27*,-12,-6,28,.,26*,.
Cc1ccc(CNC2=NCCCCC2)n1C,1,2,-7,4,53*,4,3

# Bioassay records from PubChem.
